Out of some 360,000 compounds screened, about 2,700 (0.75%) were called active. Cut-off read from the data, not from the text of the source: active = inhibition above about 4.5%; inactive = the rest. The sample as a whole holds a higher share of actives than the screen did.

The subject of the assay is Methionine sulfoxide reductase A (Bos taurus). The experiment in a line: bovine MsrA enzyme inhibitors, primary screen, biochemical, absorbance, HTS (AID 651718).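 Note: 0% = vehicle wells with enzyme and 100% = reference inhibitor wells.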 Particulars: purified bovine MsrA, absorbance read-out; at 15.5 µM; hits give high values.
One may read the inhibition as the drop in the measured response relative to a control, in per cent. For the compound `CCOc1cc(/C=N/NC(=O)c2ccncc2)cc(Br)c1O`, the inhibition is 2.43% (inactive).
Take `CC(C)C[C@H](NC(=O)CC1CCCC1)C(=O)N1CCC[C@H]1C(=O)NCc1ccccc1`: the inhibition is 0.9% (inactive).
To `Cc1sc(NC(=O)C2=COCCO2)c(C#N)c1C` belongs 0.89% (inactive); to `N#Cc1ccc(S(=O)(=O)NCC(=O)OCC(=O)NCCc2ccccc2)cc1`, 0.77% (inactive); to `COc1cc2cc(C(=O)N/N=C/c3cccc(OC)c3OC)[nH]c2cc1OC`, 5.39% (active).
Turning to `CC(C)OCCCNC(=O)CNC(=O)c1cccs1`, the inhibition was 0.37% (inactive).
In the case of `CC1(C)OC(=O)C2=C(CC(CCc3ccccc3)OC2c2ccc(Cl)cc2)O1` (configuration not stated), the inhibition is 0.43% (inactive).
For the compound `CS(=O)(=O)c1ccc2nc(NC(=O)c3ccc(Cl)nc3)sc2c1`, the inhibition was 4.77% (active).
For the compound `C[C@H](O)[C@@H]1C(=O)N2CCc3c([nH]c4c(-c5ccc6c(c5)OCO6)cccc34)[C@@H]2C[C@@H]1N(C)C(=O)c1ccco1`, the inhibition was -0.82% (inactive).
In the case of `Cc1ccc(Nc2ccc(C(N)=O)cc2[N+](=O)[O-])cc1`, the inhibition is 11.1% (active).
For the compound `C/C(=N\Nc1ccccc1)c1cccs1`, the inhibition is -0.47% (inactive).
As for `CC1CCN(C(=O)c2ncn3c2C(=O)N[C@@H](C)C3)CC1`, the inhibition was 0.14% (inactive).
With `COC(=O)Cn1cnc2scc(-c3ccc(C)c(C)c3)c2c1=O`, the inhibition is 4.6% (active).
`COC(=O)C1=C(C)N(Cc2ccc(F)cc2)C(=S)NC1c1cccc(Cl)c1` (configuration not stated): the inhibition is 0% (inactive).
On to `CC(=O)c1ccc(N2CCN(CC(=O)Nc3ccccc3N3CCOCC3)CC2)cc1`, for which the inhibition is 4.88% (active).
With `Cc1ccc(C(=O)Nc2c(C#N)c(C)c(C)n2Cc2ccccc2)cc1`, the inhibition was -0.41% (inactive).
On to `COc1ccccc1-c1n[nH]nc1C1=CC(=O)CC(C)(C)C1`, for which the inhibition was 2.39% (inactive).
Regarding `CCC(=O)c1ccc(OC(=O)/C=C/c2cc(OC)c(OC)c(OC)c2)cc1`, the inhibition was 1.16% (inactive).
For `CCCCc1cc(=O)oc2cc(C)cc(OCc3nn[nH]n3)c12`, the inhibition was 2.46% (inactive).
With `O=C(Cc1ccccc1)N/N=C/c1ccc(Cl)cc1Cl`, the inhibition was 0.83% (inactive).
To `Cc1[nH]c2ccccc2c1/C=N/NC(=O)CNC(=O)c1ccc2c(c1)OCO2` belongs 2.56% (inactive); to `COc1cc(OC)cc(C(=O)NCCSCc2ccc(Cl)cc2)c1`, -2.11% (inactive); to `CC1CC(=NNC(=O)C2COc3ccccc3O2)CC(C)(C)C1` (configuration not stated), -0.12% (inactive).
As to `Nc1nc2c(ncn2[C@@H]2O[C@H](C(=O)N[C@@H](Cc3ccccc3)C(=O)NCc3ccccc3)[C@@H](O)[C@H]2O)c(=O)[nH]1`, the inhibition was -0.25% (inactive).
Consider `C=CCNC(=S)NNC(=O)c1ccc(Br)o1`, for which the inhibition is -0.22% (inactive).
Regarding `O=C(C(=O)N1CCC(CNS(=O)(=O)Cc2ccccc2)CC1)c1cc2ccccc2o1`, the inhibition was 1.99% (inactive).
In the case of `Cc1noc(C)c1NC(=O)Nc1ccc2c(c1)C(=O)N([C@H](C)CO)C[C@H](C)[C@H](CN(C)Cc1ccncc1)OCCCC[C@@H](C)O2`, the inhibition was -0.23% (inactive).
In the case of `COc1cccc(CNC(=O)[C@H]2CCCN2C(=O)[C@H]2CCCN2C(=O)C2CCCCC2)c1`, the inhibition is -0.24% (inactive).
In the case of `Nc1ncnc2c1ncn2[C@@H]1O[C@H](C(=O)N[C@@H](CCc2ccccc2)C(=O)NCC(=O)N2CCOCC2)[C@@H](O)[C@H]1O`, the inhibition is -0.08% (inactive).
In the case of `CCOC(OCC)c1ccc(/C=C\c2nccc(N)n2)cc1`, the inhibition is 4.82% (active).
Regarding `COc1cc(/C=N/NC(=S)Nc2cccnc2)cc(OC)c1O`, the inhibition was 4.5% (inactive).
Consider `Cc1cc2c(cc1C)NC1(C[C@H]3CCC(=O)N4CC[C@@H](C1)[C@@H]34)C(=NC(C)(C)CC(C)(C)C)N2` (some centres not stated), for which the inhibition was 0.45% (inactive).
`CCc1nnc(NS(=O)(=O)c2ccc(NC(=O)c3cccc(OC(F)(F)C(F)F)c3)cc2)s1`: the inhibition is -0.35% (inactive).
With `COC(=O)[C@]12C[C@H](CC(=O)NCc3ccc(OC)c(OC)c3)C(=O)N(Cc3ccccc3)C1=C[C@H](C(C)C)O[C@@H]2C1CC1`, the inhibition is 0.87% (inactive).
To `C=CC[C@]12C[C@@]3(O[C@H](c4ccc(C(F)(F)F)cc4)N=C3C[C@H](c3ccc(OC)cc3)[C@H]1C)N(C1CCN(Cc3ccccc3)CC1)C2=O` belongs 0.32% (inactive); to `COC(=O)Cc1nnn2c1[C@H](C)[C@H](c1ccccc1Br)OCC2`, 0.32% (inactive); to `O=c1c(F)cn(C2CCCO2)c(=O)n1Cc1ccccc1Cl` (configuration not stated), 0.2% (inactive).
Take `Oc1ccc(/C=N/Nc2ccc(C(F)(F)F)cn2)cc1O`: the inhibition is 7.63% (active).
As to `COc1cccc(-c2ccc(SCC(=O)N3CCN(c4ccccc4)CC3)nn2)c1`, the inhibition is -0.38% (inactive).
`CCOc1ccccc1/C=N/NC(=O)CNC(=O)COc1ccccc1`: the inhibition was 0.86% (inactive).
For the compound `Cc1cccc(-n2c(N)c(C(=O)N3CCN(C)CC3)sc2=S)c1`, the inhibition is 2.37% (inactive).
Regarding `Cc1cc(C)nc(N2C(=O)CC(Cc3ccccc3)C2=O)n1` (configuration not stated), the inhibition is -1.66% (inactive).
The same measure for `O=C(NNC(=S)NC(=O)c1cn(-c2ccccc2)nc1-c1ccccc1)c1ccncc1`: 2.54% (inactive).
As to `CC(=O)Nc1ccc2c3c(ccc([N+](=O)[O-])c13)CC2`, the inhibition was 0.76% (inactive).
Turning to `COc1ccc(OC)c(C2C3=C(N=c4s/c(=C\c5cccc(O)c5)c(=O)n42)c2ccccc2CC3)c1` (configuration not stated), the inhibition is 5.07% (active).
Regarding `Cc1cc(N2CCN(C(=O)OC(C)(C)C)C[C@H]2C)ccc1N1CCN(Cc2ccccc2)[C@H](C)C1`, the inhibition was -0.82% (inactive).
Take `Cc1c(C(=O)OC(C)C)sc(NC(=O)c2cccnc2)c1C#N`: the inhibition is 0.08% (inactive).
For the compound `CC1CCCCN1S(=O)(=O)c1ccc(C(=O)Nc2nnc(-c3cccs3)o2)cc1` (configuration not stated), the inhibition is 4.79% (active).
With `COc1ccccc1CNS(=O)(=O)c1cc2c3c(c1)CCC(=O)N3CCC2`, the inhibition was 0.88% (inactive).
For `Nc1nnnn1CC(=O)N/N=C/c1ccc(-c2cccc(Cl)c2)o1`, the inhibition is 5.41% (active).
To `Cc1cc2c(nc1C)CCCN2C` belongs 0.48% (inactive).
The same measure for `COc1ccccc1C(=O)N/C(=C/c1ccco1)C(=O)Nc1ccc(C(=O)O)cc1`: 3.68% (inactive).
To `O=S1(=O)N=C(N(CCO)/N=C/c2ccccc2F)c2ccccc21` belongs 5.01% (active).
With `CCOc1cc(/C=N/NC(=O)CN2CCCCC2)ccc1O`, the inhibition is 0.86% (inactive).
As to `COC(=O)C1=C(C)N(Cc2ccccc2C(F)(F)F)C(=NCC2CC2)NC1c1cccc(Cl)c1` (configuration not stated), the inhibition is -2.13% (inactive).
For `O=C(N/N=C/c1cccc(OC(=O)c2ccc([N+](=O)[O-])cc2)c1)c1cccnc1`, the inhibition is -0.13% (inactive).
To `CC(=O)C1=C(C)N(Cc2ccccc2)C(=S)NC1c1cccc(Br)c1` (configuration not stated) belongs 0.33% (inactive); to `O=C1N/C(=N\N=C\c2ccco2)SC1Cc1ccc(F)cc1` (configuration not stated), 2.66% (inactive).
To `COc1ccccc1C(=O)N/C(=C/c1ccc2c(c1)OCO2)C(=O)Nc1cccc(C(=O)O)c1` belongs 5.04% (active); to `CCC1SC2=NCCN2C1(O)c1ccc(Cl)cc1` (configuration not stated), -0.53% (inactive).
In the case of `CCCCN(C(=O)COc1ccc(NC(C)=O)cc1)C1CCS(=O)(=O)C1` (configuration not stated), the inhibition is -0.22% (inactive).
Consider `O=S1(=O)c2ccc(Br)cc2-n2nncc2CN1Cc1cccc(Cl)c1`, for which the inhibition is 0.62% (inactive).
For the compound `COc1ccc(-c2ccc(Nc3ccc(S(=O)(=O)N4CCCC4)cc3)nn2)cc1OC`, the inhibition was 5.88% (active).
For `COc1ccc(/C=C(/NC(=O)c2ccccc2)C(=O)Nc2cccc(C(=O)O)c2)cc1`, the inhibition is 1.96% (inactive).
`CCOC(=O)c1cc(C)nc(S(C)(=O)=O)c1C#N`: the inhibition is 1.83% (inactive).
With `CCOc1ccc2ccccc2c1/C=N/NC(=O)c1c(C)cc(C)[nH]c1=O`, the inhibition is 2.01% (inactive).
On to `CN1/C(=C\C=C2\N=C(c3ccc(F)cc3)OC2=O)C(C)(C)c2ccccc21`, for which the inhibition is 0.34% (inactive).
Take `Cn1ccs/c1=N\S(=O)(=O)c1ccc(C(C)(C)C)cc1`: the inhibition is -0.4% (inactive).
In the case of `Nc1ncnc2c1ncn2[C@@H]1O[C@H](C(=O)N[C@@H](CCc2ccccc2)C(=O)N2CCCN(Cc3cccs3)CC2)[C@@H](O)[C@H]1O`, the inhibition was -0.82% (inactive).
As to `O=C(Cc1ccccn1)c1ccc(O)cc1O`, the inhibition is 4.91% (active).
`Cc1cccc2cc(C#N)c(N3CCCC3)nc12`: the inhibition was 7.71% (active).
As for `Cc1ccc(S(=O)(=O)NCCC(c2ccccc2)c2ccccc2)cc1C(=O)O`, the inhibition was 0% (inactive).
Turning to `COC(=O)[C@]12C[C@H](CC(=O)NCCc3ccccc3OC)C(=O)N(Cc3ccccc3)C1=C[C@H](C(C)C)O[C@@H]2C1CC1`, the inhibition was 0.87% (inactive).
Take `CCN(CC)c1ccc(/C=N/NC(=O)CNC(=O)c2cccnc2)cc1`: the inhibition was 4.63% (active).
To `CCN1C(=O)N[C@@H]2C[C@H](C(=O)N3CCCC3)[C@H](C)[C@H](c3ccccc3)C[C@@H]21` belongs -0.32% (inactive); to `CCCCNc1cccc2c1S(=O)(=O)N[C@@H](C)CO2`, 0.33% (inactive).
To `Cc1cccc(CN2CCN(C3CN(Cc4cn(Cc5cc(C)cc(C)c5)nn4)S(=O)(=O)C3)CC2)c1` (configuration not stated) belongs -0.09% (inactive); to `CCOC(=O)C(=Cc1ccccc1)C(=O)c1ccccc1`, 0.49% (inactive); to `CCc1c(-c2ccccc2OC)ncn1CCc1ccccc1OC`, 0.48% (inactive).
Consider `Cc1ccc2nc(CN(C)C(=O)[C@@H](Cc3ccccc3)NC(=O)[C@H]3O[C@@H](n4ccc(=O)[nH]c4=O)[C@H](O)[C@@H]3O)[nH]c2c1`, for which the inhibition was 0.5% (inactive).
Regarding `O=c1[nH]c(-c2ccccc2)cn1C1CCN(Cc2ccc(-c3nc4ccc(F)cc4nc3-c3ccccc3)cc2)CC1`, the inhibition was 1.06% (inactive).
To `O=C(Nc1ccc(C(=O)O)cc1)/C(=C/c1ccc([N+](=O)[O-])cc1)NC(=O)c1ccccc1` belongs 5.97% (active); to `CC(C)CC(CC(C)C)=NNC(=O)c1ccc(CSc2nncn2C)cc1`, -0.77% (inactive); to `Cn1nnnc1SCC(=O)Nc1sccc1C(N)=O`, 0.13% (inactive).
As to `Cc1ccc(CC2(C)C(=O)Nc3ccc(OC(F)(F)F)cc32)cc1` (configuration not stated), the inhibition was 9.02% (active).
To `CC(C)(C)n1nc(C2CC2)c(Br)c1NC(=O)c1ccccc1F` belongs -0.05% (inactive); to `COC(=O)[C@]12C[C@H](CC(=O)NCc3ccccc3)C(=O)N(CCC3=CCCCC3)C1=C[C@H](C(C)(C)C)O[C@@H]2C`, 0.95% (inactive).

The record behind these values is PubChem BioAssay AID651718 (The Scripps Research Institute Molecular Screening Center, 2012).
